Results filed as inconclusive are left out. The source made the active and inactive calls. Unless noted, the call rests on the fitted dose curve; in most records, active means well fitted curve in the direction sought with a large enough effect; inconclusive means small, poorly fitted or top-dose-only effect, or another doubt; inactive means no such curve, though single readings can be large; an effect the other way counts as inactive or inconclusive.
Key:
[1] = Cell Viability - MRC5 (AID 434; calls by dose curve;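 further: potency means the concentration at half of the fitted maximal effect; cells exposed to compound for 40 hours at 37 °C; potency reflects cytotoxicity seen as loss of intracellular ATP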); conditions: MRC5 lung fibroblast viability, qHTS
Outline: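 AC50 values come from Hill-equation fits of intracellular ATP loss, measured by CellTiter-Glo luminescence. Normal lung fibroblasts (MRC5) had 40 hr compound treatment at 37 C, normalized between DMSO and 100 uM tamoxifen.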

[2] = target: Mitogen-activated protein kinase 10 (Mus musculus) (UniProt Q61831); assay: JNK3 AlphaScreen Assay (AID 530; active means well fitted curve in either direction with a large enough effect, not every such curve was filed as active;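 further: kinase came from lysate of stimulated human HepG2 cells; potency means the concentration at half of the fitted maximal effect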)
Outline: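 Kinase buffer: 20 mM Tris-HCl pH 7.6, 10 mM MgCl2, 1 mM DTT, 0.1 mM Na3VO4, 0.01% Tween-20; ATP 10 uM. Substrate biotin-GST-cJun(1-79), enzyme from activated HepG2 lysates. Detection by Ser73 phospho-antibody AlphaScreen.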

[3] = Cell Viability - HUV-EC-C (AID 542);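 further: potency means the concentration at half of the fitted maximal effect; cells exposed to compound for 40 hours; nearly all actives have a fitted effect of over 35% in size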
Outline: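 Concentration-dependent ATP loss in HUV-EC-C cells is the measure. Exposure lasts 40 hr at 37 °C; luminescence follows CellTiter-Glo addition, and Hill fits give AC50.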

[4] = Cell Viability - Renal Proximal Tubule (AID 545); conditions: renal proximal tubule cells viability, primary cells of rat origin; activity change, negative = cytotoxicity: at 91.7 µM (top of the series);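 further: potency means the concentration at half of the fitted maximal effect; cells exposed to compound for 40 hours; nearly all actives have a fitted effect of over 40% in size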
Outline: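 Cytotoxicity is scored as a concentration-dependent drop in cellular ATP in primary rat renal proximal tubule cells exposed for 40 hr. AC50 derives from Hill modelling.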

[5] = Cell Viability - Mesenchymal (AID 546); conditions: mesenchymal cells viability, qHTS; activity change, negative = cytotoxicity: at 91.7 µM (top of the series);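 further: potency means the concentration at half of the fitted maximal effect; cells exposed to compound for 40 hours before reading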
Outline: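 CellTiter-Glo luminescence (intracellular ATP, 20 min room temperature) after 40 hr compound exposure at 37 °C of 1000 glomerulus-derived human kidney mesenchymal cells/well; AC50 values obtained by fitting qHTS concentration-response data to the Hill equation.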

[6] = Cellular Toxicity (caspase-3) HepG2 (AID 654);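 further: cells exposed to compound for 16 hours before reading; 0% = DMSO alone and 100% = caspase signal from 100 µM tamoxifen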
Outline: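 Concentration-response AC50 values reflect caspase-3/7 induction in HepG2 cells after 16 hours of compound exposure, quantified by luminescence from liberated aminoluciferin and referenced to 100 uM tamoxifen as full stimulation.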

[7] = Cellular Toxicity (caspase-3) Jurkat (AID 655); conditions: Jurkat caspase-3 activation, luminescence; caspase-3 activation: at 92.2 µM (top of the series), DMSO = 0%, tamoxifen = 100%;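 further: cells exposed to compound for 16 h at 37 °C before reading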
Outline: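 Caspase 3/7 activation is scored as increased luminescence in Jurkat cells cultured with compound for 16 hours in complete medium. AC50 values come from Hill fits of qHTS concentration-response data normalized to DMSO and 100 uM tamoxifen controls.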

[8] = Cellular Toxicity (caspase-3) HUV-EC-C (AID 656)
Outline: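 Read-out: luminescence proportional to caspase 3/7 activity, measured 20 min after adding Caspase-Glo 3/7 reagent. Cells (HUV-EC-C) had received compound for 16 hr at 37°C. Increases relative to DMSO and 100 uM tamoxifen gave concentration-response AC50 values.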

[9] = Cellular Toxicity (caspase-3) SHSY5Y (AID 657)
Outline: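 Cells plated and incubated 5 h at 37 °C, dosed over a concentration range, incubated 16 h, then given Caspase-Glo 3/7 reagent for 1 h at room temperature before luminescence reading. Staurosporine (10 uM) defined full stimulation.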

[10] = Cellular Toxicity (caspase-3) BJ (AID 658); conditions: Potency: caspase-3 activation;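 further: 0% = DMSO basal and 100% = 10 µM staurosporine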
Outline: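 Caspase-Glo 3/7 luminescence, read 1 hr after reagent at room temperature, in normal BJ fibroblasts exposed 16 hours at 37 °C. AC50 values from Hill-equation concentration-response, scaled between DMSO basal and 10 uM staurosporine as 100%.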

[11] = Cellular Toxicity (caspase-3) MRC-5 (AID 659);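 further: 0% = DMSO basal and 100% = 10 µM staurosporine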
Outline: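 Luminescent Caspase-Glo 3/7 read-out (1 h, room temperature) after a 16 h, 37 °C compound exposure of MRC-5 lung fibroblasts at 1500 cells/well. Concentration-response AC50 from Hill equation; 0% DMSO, 100% 10 uM staurosporine.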

[12] = Cellular Toxicity (caspase-3) Mesangial (AID 660); conditions: mesangial cells, normalized: DMSO 0%, 100 µM tamoxifen 100%; at 91.7 µM (top of the series);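 further: cells exposed to compound for 16 h before the caspase read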
Outline: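 AC50 values come from Hill-equation fits of caspase 3/7 activation, measured as Caspase-Glo luminescence in human glomerular mesangial cells exposed to compound for 16 h at 37 °C; 100% set by 100 uM tamoxifen.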

[13] = Cellular Toxicity (caspase-3) H-4-II-E (AID 663); conditions: H-4-II-E rat hepatoma; Potency: caspase-3 activation; caspase-3 activation: at 92.2 µM (top of the series), scaled: DMSO 0%, 100 µM tamoxifen 100%;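 further: cells exposed to compound for 16 hr before readout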
Outline: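 Caspase 3/7 activation measured by luminescent aminoluciferin substrate cleavage after 16 hr compound treatment of H-4-II-E cells in complete medium. Increase normalized between DMSO (basal) and 100 uM tamoxifen (100%); Hill-equation AC50 from concentration-response.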

[14] = Cellular Toxicity (caspase-3) Hek293 (AID 664); conditions: HEK293 caspase-3 activation, DMSO = 0%, 100 µM tamoxifen = 100%; at 92.2 µM (top of the series);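 further: cells exposed to compound for 16 h at 37 °C before readout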
Outline: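 Apoptosis readout: Caspase-Glo 3/7 signal in human HEK293 cells following 16-hour compound incubation. Responses scaled between DMSO baseline and 100 uM tamoxifen.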

[15] = Cellular Toxicity (caspase-3) N2a (AID 665); conditions: Potency: caspase-3 activation;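 further: compound exposure lasted 16 h at 37 °C before readout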
Outline: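 Concentration-response qHTS: compound-induced caspase-3/7 luminescence in N2a cells (16 h, 37 °C), relative to DMSO and 10 uM staurosporine controls; AC50 obtained using the standard Hill equation.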

[16] = Cellular Toxicity (caspase-3) NIH 3T3 (AID 666);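 further: 0% = DMSO basal and 100% = 100 µM tamoxifen stimulation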
Outline: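 Activity: caspase-3/7 induction, NIH 3T3 cells, 16 hr treatment at 37°C, luminescent Caspase-Glo detection; AC50 via Hill equation.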

[17] = Cellular Toxicity (caspase-3) Renal Proximal Tubule (AID 667);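 further: cells exposed to compound for 16 hours at 37 °C before detection; 0% = DMSO basal and 100% = 10 µM staurosporine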
Outline: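 In qHTS format, rat primary proximal tubule cells seeded at 1000 per well are exposed to compounds for 16 hours at 37 °C. An increase in Caspase-Glo 3/7 luminescence indicates caspase activation.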

[18] = target: Cytochrome P450 3A4 (Homo sapiens) (UniProt P08684); assay: qHTS Assay for Activators of Cytochrome P450 3A4 (AID 885); further: nearly all actives have a fitted effect of over 65% in size
Outline: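 Human CYP3A4 dealkylates Luciferin-PPXE to luciferin, which luciferase detection converts to light. Substrate was at its KM (25uM), buffer 200mM KPO4, reaction 60 min at RT.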

[19] = MultiTox-Fluor Cytotoxicity Assay - LYMP1-001 - Dead Cells (AID 946);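 further: 0% = DMSO and 100% = tetraoctylammonium bromide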
Outline: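 LYMP1-001 lymphoblastoid cells (2500/well) treated 16 h at 37 C. Dead-cell protease cleavage of bis-AAF-R110 read at Ex/Em 485/520. Normalized to DMSO and 15 uM tetraoctylammonium bromide; AC50 from Hill fits.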

[20] = MultiTox-Fluor Cytotoxicity Assay - LYMP1-002 - Live Cells (AID 955); further: on the % scale 0 is the no-effect control and ±100 the full control effect
Outline: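 In this qHTS viability format, lymphoblastoid cells (LYMP1-002, human) received compound for 16 hr at 37 C. Fluorogenic GF-AFC cleavage by viable cells was detected at 405/510 nm after 1 h at room temperature.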

[21] = Cell Viability - LYMP2-003 (AID 965);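 further: cells exposed to compounds for 24 h before reading; 0% = DMSO only and full effect = 92 µM tetraoctylammonium bromide; nearly all actives have a fitted effect of over 50% in size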
Outline: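 Acute cytotoxicity is scored as a concentration-dependent drop in intracellular ATP, measured by luciferase luminescence in human lymphoblastoid cells treated for 24 hours at 37 C. AC50 values derive from Hill-equation modelling.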

[22] = target: Bile acid receptor (Homo sapiens) (UniProt Q96RI1); assay: qHTS assay for small molecule antagonists of farnesoid X receptor signaling (AID 588526; calls by dose curve; further: on the % scale 0 is the no-effect control and ±100 the full control effect)
Sequence of Bile acid receptor (Homo sapiens) (Q96RI1 whole entry, looked up): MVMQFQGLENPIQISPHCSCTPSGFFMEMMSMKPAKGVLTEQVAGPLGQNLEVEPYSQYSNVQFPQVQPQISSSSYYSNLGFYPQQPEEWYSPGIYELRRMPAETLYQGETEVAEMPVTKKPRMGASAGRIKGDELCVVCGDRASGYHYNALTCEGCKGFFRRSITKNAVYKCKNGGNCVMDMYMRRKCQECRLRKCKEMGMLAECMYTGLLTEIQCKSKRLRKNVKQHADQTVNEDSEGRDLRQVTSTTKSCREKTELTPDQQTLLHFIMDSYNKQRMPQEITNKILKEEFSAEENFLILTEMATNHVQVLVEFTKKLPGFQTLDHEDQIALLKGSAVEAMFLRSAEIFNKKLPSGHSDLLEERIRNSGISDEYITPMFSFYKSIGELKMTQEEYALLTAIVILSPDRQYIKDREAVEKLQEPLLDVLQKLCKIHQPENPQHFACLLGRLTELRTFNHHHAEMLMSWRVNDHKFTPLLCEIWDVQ
Outline: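 Beta-lactamase reporter antagonist mode: HEK293T FXR-UAS-bla cells, titrated compound, CDCA stimulation, 16 h 37 C, CCF4 dye 2 h RT. Data normalized to CDCA 50 uM and DMSO; Hill-fit IC50.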

[23] = target: Glucocorticoid receptor (Homo sapiens) (UniProt P04150); assay: qHTS assay for small molecule antagonists of glucocorticoid receptor signaling (AID 588533; active means well fitted inhibition curve with a large enough effect in the signal ratio, with a control signal flat, not every such curve was filed as active; the % refers to the signal ratio;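 further: cells stimulated with 2 nM dexamethasone as agonist; on the % scale 0 is the no-effect control and ±100 the full control effect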)
Sequence of Glucocorticoid receptor (Homo sapiens) (P04150 whole entry, looked up): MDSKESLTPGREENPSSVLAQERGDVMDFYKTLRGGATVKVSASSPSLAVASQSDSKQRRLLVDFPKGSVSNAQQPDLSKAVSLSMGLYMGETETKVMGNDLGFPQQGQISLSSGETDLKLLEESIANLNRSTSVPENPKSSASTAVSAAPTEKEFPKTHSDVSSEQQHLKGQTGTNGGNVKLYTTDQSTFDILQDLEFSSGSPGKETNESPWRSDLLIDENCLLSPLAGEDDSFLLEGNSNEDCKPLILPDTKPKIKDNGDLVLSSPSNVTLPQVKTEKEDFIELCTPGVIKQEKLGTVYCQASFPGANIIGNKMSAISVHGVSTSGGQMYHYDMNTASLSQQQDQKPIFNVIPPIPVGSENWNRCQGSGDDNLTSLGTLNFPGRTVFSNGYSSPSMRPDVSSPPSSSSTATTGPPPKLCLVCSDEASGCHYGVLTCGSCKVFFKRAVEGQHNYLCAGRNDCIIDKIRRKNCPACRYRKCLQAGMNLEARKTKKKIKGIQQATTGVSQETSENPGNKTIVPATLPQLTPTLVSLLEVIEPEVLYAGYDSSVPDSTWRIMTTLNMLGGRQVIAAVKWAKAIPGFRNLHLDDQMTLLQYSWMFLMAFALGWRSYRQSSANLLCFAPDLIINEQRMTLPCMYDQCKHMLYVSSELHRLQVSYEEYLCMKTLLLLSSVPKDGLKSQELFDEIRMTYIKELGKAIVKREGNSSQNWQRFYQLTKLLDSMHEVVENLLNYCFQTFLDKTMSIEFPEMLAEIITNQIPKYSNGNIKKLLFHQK
Outline: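 Antagonist-mode qHTS: compound titrations added to GRE-bla HeLa cells, then dexamethasone 2 nM final; 18 h, 37 C. CCF4 FRET fluorescence normalized to dexamethasone and DMSO; IC50 from Hill fit.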

[24] = target: Vitamin D3 receptor (Homo sapiens) (UniProt P11473); assay: qHTS assay for small molecule antagonists of vitamin D receptor signaling (AID 588541; calls by dose curve;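 further: receptor activated by calcitriol during compound treatment; on the % scale 0 is the no-effect control and ±100 the full control effect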)
Sequence of Vitamin D3 receptor (Homo sapiens) (P11473 whole entry, looked up): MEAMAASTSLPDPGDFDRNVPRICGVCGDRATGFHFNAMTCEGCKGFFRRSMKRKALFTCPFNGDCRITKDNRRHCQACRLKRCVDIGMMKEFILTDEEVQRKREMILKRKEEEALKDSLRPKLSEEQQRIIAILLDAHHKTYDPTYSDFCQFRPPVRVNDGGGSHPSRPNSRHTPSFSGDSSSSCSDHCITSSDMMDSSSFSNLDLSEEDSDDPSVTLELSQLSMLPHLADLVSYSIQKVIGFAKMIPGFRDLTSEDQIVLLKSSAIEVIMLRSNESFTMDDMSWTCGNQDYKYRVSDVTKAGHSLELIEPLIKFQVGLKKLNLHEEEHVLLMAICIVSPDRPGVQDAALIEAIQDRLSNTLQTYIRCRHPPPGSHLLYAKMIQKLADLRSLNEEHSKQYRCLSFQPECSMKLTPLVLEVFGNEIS
Outline: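 Antagonist-mode beta-lactamase reporter assay: HEK293T VDR-UAS-bla cells were exposed to titrated compound alongside 1-alpha,25-dihydroxyvitamin D3 at 3 nM final for 16 h. Values were normalized to the 50 nM agonist control and DMSO basal, with IC50 and efficacy from Hill equation fits.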

[25] = target: Vitamin D3 receptor (Homo sapiens) (UniProt P11473); assay: qHTS assay for small molecule agonists of vitamin D receptor signaling (AID 588543; calls by dose curve;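 further: 0% = DMSO basal and 100% = reference agonist control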)
Outline: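 qHTS in agonist mode: compound titrations stimulate a VDR-driven β-lactamase reporter in HEK293T cells over 16 h at 37 °C. Response normalized to 50 nM 1α,25-dihydroxyvitamin D3 = 100%, DMSO = 0%; Hill fitting gives EC50 and maximal response.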

[26] = qHTS assay for small molecule agonists of retinoid X receptor alpha signaling (AID 588544); conditions: HEK293T RXRa-UAS-bla, beta-lactamase reporter, 18 h; 530 nm emission
[27] = target: Thyroid hormone receptor beta (Homo sapiens) (UniProt P10828); assay: qHTS assay for small molecule agonists of thyroid hormone receptor beta signaling (AID 588545; calls by dose curve;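 further: 0% = DMSO only and 100% = 10 nM T3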)
Sequence of Thyroid hormone receptor beta (Homo sapiens) (P10828 whole entry, looked up): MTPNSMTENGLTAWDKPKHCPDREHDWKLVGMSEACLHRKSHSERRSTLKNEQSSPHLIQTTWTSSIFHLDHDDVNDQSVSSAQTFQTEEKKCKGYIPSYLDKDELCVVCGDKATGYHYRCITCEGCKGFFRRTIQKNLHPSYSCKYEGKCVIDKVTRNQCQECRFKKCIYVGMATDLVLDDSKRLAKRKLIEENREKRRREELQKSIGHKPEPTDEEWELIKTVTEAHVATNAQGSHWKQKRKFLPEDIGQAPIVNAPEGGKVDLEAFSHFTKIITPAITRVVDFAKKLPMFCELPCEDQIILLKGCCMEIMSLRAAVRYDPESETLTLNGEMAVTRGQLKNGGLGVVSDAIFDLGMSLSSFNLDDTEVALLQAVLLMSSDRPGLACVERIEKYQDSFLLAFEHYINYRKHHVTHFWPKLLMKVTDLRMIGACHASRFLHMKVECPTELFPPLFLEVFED
Outline: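 Beta-lactamase reporter activity under TR response element control is measured in HEK 293 cells after 18 hrs compound exposure. Signal is ratiometric CCF4 fluorescence, 460/530 nm.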

[28] = qHTS assay for small molecule antagonists of retinoid X receptor alpha signaling (AID 588546; active means well fitted inhibition curve with a large enough effect in the signal ratio, with a control signal flat, not every such curve was filed as active; the % refers to the signal ratio); conditions: HEK293T RXRa-UAS-bla, beta-lactamase ratio, antagonist mode; measured here: W530 green channel, cytotoxicity proxy
Outline: (§1)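 Beta-lactamase reporter inhibition, read as CCF4 fluorescence ratio (ex 405, em 460/530 nm) after 2 h at RT. HEK293T UAS-bla cells, 2500/well, were stimulated with 9-cis-RA at 500 or 100 nM final alongside test compound for 18 h at 37 C.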

[29] = target: Retinoic acid receptor RXR-alpha (Homo sapiens) (UniProt P19793); assay: as above; conditions: HEK293T RXRa-UAS-bla, beta-lactamase ratio, antagonist mode
Sequence of Retinoic acid receptor RXR-alpha (Homo sapiens) (P19793 whole entry, looked up): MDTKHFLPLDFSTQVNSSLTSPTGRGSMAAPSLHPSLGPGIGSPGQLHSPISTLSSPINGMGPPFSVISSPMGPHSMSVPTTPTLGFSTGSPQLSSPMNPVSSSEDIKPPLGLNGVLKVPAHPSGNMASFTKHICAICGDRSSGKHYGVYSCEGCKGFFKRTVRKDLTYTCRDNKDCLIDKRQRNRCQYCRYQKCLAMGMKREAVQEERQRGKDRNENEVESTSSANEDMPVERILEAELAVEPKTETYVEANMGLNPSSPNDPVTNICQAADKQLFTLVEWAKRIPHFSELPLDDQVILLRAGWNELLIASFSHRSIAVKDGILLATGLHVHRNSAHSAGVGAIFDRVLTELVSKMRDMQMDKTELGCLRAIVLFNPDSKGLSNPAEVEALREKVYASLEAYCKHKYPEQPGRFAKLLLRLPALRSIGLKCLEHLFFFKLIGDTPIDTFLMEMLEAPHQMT
Outline: as §1

[30] = target: Thyroid hormone receptor beta (Homo sapiens) (UniProt P10828); assay: qHTS assay for small molecule antagonists of thyroid hormone receptor beta signaling (AID 588547; active means well fitted inhibition curve with a large enough effect in the signal ratio, with a control signal flat, not every such curve was filed as active; the % refers to the signal ratio); conditions: TR-UAS-bla HEK293, beta-lactamase ratio, antagonist mode, 18 h
Outline: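 Inhibition of T3-driven (0.4nM final) beta-lactamase reporter activity was measured over 0.59 nM to 92 uM compound after 18 h at 37 C. The cells were GripTite HEK293 TR-UAS-bla in charcoal/dextran-stripped serum, with CCF4 ratio read-out and IC50 from Hill fits.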

[31] = target: Voltage-gated inwardly rectifying potassium channel KCNH2 (Homo sapiens) (UniProt Q12809); assay: qHTS Assay for Small Molecule Inhibitors of the Human hERG Channel Activity (AID 588834);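 further: U2OS cells transduced with hERG by BacMam; top concentration of the series differs between compounds; on the % scale 0 is the no-effect control and ±100 the full control effect; lower thallium flux fluorescence means stronger hERG block; nearly all actives have a fitted effect of over 50% in size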
Sequence of Voltage-gated inwardly rectifying potassium channel KCNH2 (Homo sapiens) (Q12809 whole entry, looked up): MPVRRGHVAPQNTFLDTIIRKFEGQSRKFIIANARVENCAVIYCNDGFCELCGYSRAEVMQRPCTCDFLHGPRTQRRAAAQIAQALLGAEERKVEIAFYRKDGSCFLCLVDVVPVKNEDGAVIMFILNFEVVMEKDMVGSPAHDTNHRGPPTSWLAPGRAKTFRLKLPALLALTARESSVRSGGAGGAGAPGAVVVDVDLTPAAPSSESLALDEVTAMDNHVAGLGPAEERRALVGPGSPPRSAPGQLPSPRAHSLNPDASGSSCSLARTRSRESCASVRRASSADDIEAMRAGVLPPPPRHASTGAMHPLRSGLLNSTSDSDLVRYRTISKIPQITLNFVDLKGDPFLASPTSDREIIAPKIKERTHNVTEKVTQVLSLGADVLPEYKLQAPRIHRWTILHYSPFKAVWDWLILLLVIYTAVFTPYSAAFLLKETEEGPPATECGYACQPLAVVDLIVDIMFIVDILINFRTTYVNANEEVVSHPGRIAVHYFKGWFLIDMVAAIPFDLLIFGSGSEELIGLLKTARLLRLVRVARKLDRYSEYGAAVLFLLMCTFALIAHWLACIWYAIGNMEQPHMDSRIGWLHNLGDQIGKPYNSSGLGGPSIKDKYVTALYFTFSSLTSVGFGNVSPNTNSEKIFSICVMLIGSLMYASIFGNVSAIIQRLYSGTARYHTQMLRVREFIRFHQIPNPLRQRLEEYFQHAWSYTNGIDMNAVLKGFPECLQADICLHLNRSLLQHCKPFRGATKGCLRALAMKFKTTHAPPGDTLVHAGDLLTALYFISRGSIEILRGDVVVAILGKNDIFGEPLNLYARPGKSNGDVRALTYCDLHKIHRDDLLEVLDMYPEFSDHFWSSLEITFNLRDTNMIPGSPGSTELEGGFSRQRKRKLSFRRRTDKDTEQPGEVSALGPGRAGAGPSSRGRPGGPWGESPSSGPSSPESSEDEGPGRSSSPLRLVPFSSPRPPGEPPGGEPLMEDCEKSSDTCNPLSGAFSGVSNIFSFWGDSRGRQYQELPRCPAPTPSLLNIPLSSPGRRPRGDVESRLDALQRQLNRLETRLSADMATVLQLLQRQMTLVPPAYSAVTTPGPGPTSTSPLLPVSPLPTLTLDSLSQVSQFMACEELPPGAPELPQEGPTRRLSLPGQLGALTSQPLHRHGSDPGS
Outline: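 Cells were infected with hERG-BacMam virus for 4 hrs at room temperature, grown overnight, then seeded at 2000/well. After dye loading and roughly 10 min compound treatment, thallium influx was triggered and fluorescence recorded.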

[32] = qHTS assay for small molecule activators of the nuclear factor-kappa B (NF-kB) signaling pathway (AID 651749; active means well fitted activation curve with a large enough effect in the signal ratio; the % refers to the signal ratio; further: % of control where 0% means no effect); conditions: NF-kB-bla ME-180 cells, beta-lactamase FRET ratio, 16 h; stronger effect = higher value
Outline: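 FRET-based beta-lactamase detection in ME-180 cells reports NF-kB response-element-driven transcription following overnight (16 hr) compound treatment.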

[33] = qHTS assay for environmental chemicals that activate the Aryl hydrocarbon Receptor (AhR) signaling pathway (AID 651777); conditions: 1A2-DRE human hepatoma cells, luciferase, 24 h; activation: stronger effect = higher value; further: % of control where 0% means no effect; nearly all actives have a fitted effect of over 15% in size
Outline: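 Human hepatoma 1A2-DRE cells, stably carrying a dioxin response element and CYP1A2 promoter driving luciferase, were exposed to compounds for 24 hr at 37 C and 5% CO2. Luciferase signal was then read after 30 min One-Glo at room temperature.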

[34] = target: Peroxisome proliferator-activated receptor alpha (Homo sapiens) (UniProt Q07869); assay: qHTS assay for small molecule agonists of the peroxisome proliferator-activated receptor alpha (PPARalpha) signaling pathway (AID 651778); conditions: PathHunter PPARalpha complementation, chemiluminescence, 6 h; max response: stronger effect = higher value; further: % of control where 0% means no effect
Sequence of Peroxisome proliferator-activated receptor alpha (Homo sapiens) (Q07869 whole entry, looked up): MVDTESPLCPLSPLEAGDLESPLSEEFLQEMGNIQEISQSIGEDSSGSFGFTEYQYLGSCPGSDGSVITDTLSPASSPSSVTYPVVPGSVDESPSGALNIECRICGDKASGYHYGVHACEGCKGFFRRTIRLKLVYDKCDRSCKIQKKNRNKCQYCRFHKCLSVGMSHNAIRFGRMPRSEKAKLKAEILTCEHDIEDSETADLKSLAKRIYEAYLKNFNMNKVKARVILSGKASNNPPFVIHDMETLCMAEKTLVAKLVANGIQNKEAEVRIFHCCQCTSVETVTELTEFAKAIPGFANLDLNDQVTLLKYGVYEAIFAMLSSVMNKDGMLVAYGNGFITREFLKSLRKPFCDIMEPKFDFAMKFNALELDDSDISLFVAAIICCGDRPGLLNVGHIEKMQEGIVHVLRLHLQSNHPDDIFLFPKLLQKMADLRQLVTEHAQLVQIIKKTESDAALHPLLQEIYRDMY
Outline: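 Chemiluminescence from complemented enzyme reported PPARalpha activation in cells after 6 hr of compound treatment at 37 C. The detection reagent was incubated for 60 min at room temperature, and compounds were scored as agonists.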

[35] = target: Nuclear receptor subfamily 1 group I member 2 (Rattus norvegicus) (UniProt Q9R1A7); assay: qHTS assay for small molecule activators of the rat pregnane X receptor (rPXR) signaling pathway (AID 651751; call rule not given here; further: 0% is about no effect); conditions: rPXR reporter cells, luciferase (One-Glo), 24 h
Sequence of Nuclear receptor subfamily 1 group I member 2 (Rattus norvegicus) (Q9R1A7 whole entry, looked up): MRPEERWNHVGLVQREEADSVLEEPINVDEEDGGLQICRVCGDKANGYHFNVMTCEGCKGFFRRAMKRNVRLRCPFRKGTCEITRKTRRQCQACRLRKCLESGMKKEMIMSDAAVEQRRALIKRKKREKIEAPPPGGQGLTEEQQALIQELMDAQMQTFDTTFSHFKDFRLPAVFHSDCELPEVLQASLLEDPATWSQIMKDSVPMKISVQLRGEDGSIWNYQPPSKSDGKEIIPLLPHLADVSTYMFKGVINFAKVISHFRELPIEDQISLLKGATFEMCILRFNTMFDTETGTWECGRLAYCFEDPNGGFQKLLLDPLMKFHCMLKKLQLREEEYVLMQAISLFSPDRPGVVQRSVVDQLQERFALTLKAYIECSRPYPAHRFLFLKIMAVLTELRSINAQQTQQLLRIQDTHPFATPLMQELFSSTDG

[36] = qHTS assay for small molecule activators of the human pregnane X receptor (PXR) signaling pathway (AID 720659; call rule not given here; further: 0% is about no effect)

Cc1ccc(S(=O)(=O)Oc2ccc(N=Nc3ccc(-c4ccc(N=Nc5c(O)ccc6cc(S(=O)(=O)O)cc(S(=O)(=O)O)c56)c(C)c4)cc3C)cc2)cc1
inactive: Potency [1] > 92 µM | Potency [6] | Potency [7] | Potency [8] | Potency [9] | Potency [10] | outcome [11] | caspase-3 activation [12] -0.709% | caspase-3 activation [13] -0.204% | caspase-3 activation [14] -1.72% | Potency [15] | Potency [16] | outcome [17] | Potency [18] | Potency [19] | Potency [20] | Potency [21] | Potency [22] | Potency [23] | Potency [24] | outcome [25] | outcome [27] | max response [29] 14.7% | activity change % (negative = inhibition) [30] 6.13% | Potency [31] | activation [32] -0.0057% | activation [33] -2.33% | max response [34] -11.2% | max response [35] -4.06% | outcome [36]
active: Potency [2] 200 nM | Potency [3] 25.1 µM | Potency [4] 31.6 µM | Potency [5] 31.6 µM
-16.1%: max response [26]
-21.4%: max response [28]

From PubChem BioAssay (NCATS)
